Results: PubChem BioAssay (NCATS)
Inconclusive results are not listed. Active and inactive are the calls of the source. Unless noted, calls follow the shape of the dose curve; as a rule, active = well fitted curve in the direction sought with a large enough effect; inconclusive = small, poorly fitted or top-dose-only effect, or another doubt; inactive = no such curve, though single readings can be large; an effect the other way counts as inactive or inconclusive.

What was measured:
[1] = system: Zika virus NS2B-NS3 protease (linked construct); assay: Primary screen NINDS Rhodamine qHTS for Zika virus inhibitors (AID 1347160); also: nearly all actives have a fitted effect of over 55% in size; also: potency is read from the fitted curve at half-maximal effect
How it was run: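 Enzyme (25 nM, linked NS2B-NS3) was preincubated 15 min with compound in 10 mM Tris-HCl pH 8.0, 0.01% Tween 20. Rhodamine110 substrate (1.5 microM) was then added and fluorescence read at start and after 15 min.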

[2] = UWB1.289 Cancer Cell Toxicity qHTS against the NCATS CANVASS Library (AID 1347347); also: nearly all actives have a fitted effect of over 60% in size; also: potency is read from the fitted curve at half-maximal effect
How it was run: (§1)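 Viability read-out: CellTiter-Glo luminescence after 72 h compound exposure at 37 °C/5% CO2. Cells plated at 1000/well, 4 h pre-incubation; 11-point titration. Bortezomib served as control.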

[3] = U-118MG Cancer Cell Toxicity qHTS against the NCATS CANVASS Library (AID 1347351); also: potency is read from the fitted curve at half-maximal effect
How it was run: as §1

[4] = HPAF-II 24hr Apoptosis Induction qHTS against the NCATS CANVASS Library (AID 1347356)
How it was run: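 500 HPAF-II cells/well; compounds in 11-pnt qHTS; 24 h, 37 C/5% CO2; Caspase-Glo 3/7 added, 15 min RT dark; luminescence read. Doxorubicin control.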

[5] = HPAF-II 12hr Apoptosis Induction qHTS against the NCATS CANVASS Library (AID 1347358)
How it was run: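 Caspase-Glo 3/7 luminescence (DEVD substrate) reports caspase activity in HPAF-II cells after 12 h compound treatment at 37 degrees C. Compounds were tested in an 11-point series. Doxorubicin served as control.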

[6] = HPAF-II 18hr Apoptosis Induction qHTS against the NCATS CANVASS Library (AID 1347360)
How it was run: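 HPAF-II cells (500/well, DMEM + 10% FBS) were exposed to compounds for 18 hours at 37 degrees C. Caspase-3/7 activity was then read by Caspase-Glo 3/7 luminescence after 15 min at room temperature.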

[7] = KB-8-5-11 Cancer Cell Toxicity qHTS against the NCATS CANVASS Library (AID 1347364); also: nearly all actives have a fitted effect of over 75% in size; also: potency is read from the fitted curve at half-maximal effect
How it was run: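 CellTiter-Glo luminescence after 72 h exposure; 500 KB-8-5-11 cells/well, DMEM/10% FBS, 37C, 5% CO2; compounds in 11-pt qHTS. Follow-up confirmation included medium with 1uM tariquidar.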

[8] = J3T Cancer Cell Toxicity qHTS against the NCATS CANVASS Library (AID 1347371); also: potency is read from the fitted curve at half-maximal effect
How it was run: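 Dog glioma J3T, 500 cells/well; cpd 11-pt qHTS; 72 hr, 37C/5% CO2; CellTiterGlo ATP luminescence readout.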

[9] = target: Nuclear receptor subfamily 1 group I member 3 (Homo sapiens) (UniProt Q14994); assay: qHTS for Constitutive Androstane Receptor (CAR) Antagonist screened against the NCATS CANVASS Library (AID 1347372); also: potency is read from the fitted curve at half-maximal effect
Sequence of Nuclear receptor subfamily 1 group I member 3 (Homo sapiens) (Q14994 whole entry, looked up): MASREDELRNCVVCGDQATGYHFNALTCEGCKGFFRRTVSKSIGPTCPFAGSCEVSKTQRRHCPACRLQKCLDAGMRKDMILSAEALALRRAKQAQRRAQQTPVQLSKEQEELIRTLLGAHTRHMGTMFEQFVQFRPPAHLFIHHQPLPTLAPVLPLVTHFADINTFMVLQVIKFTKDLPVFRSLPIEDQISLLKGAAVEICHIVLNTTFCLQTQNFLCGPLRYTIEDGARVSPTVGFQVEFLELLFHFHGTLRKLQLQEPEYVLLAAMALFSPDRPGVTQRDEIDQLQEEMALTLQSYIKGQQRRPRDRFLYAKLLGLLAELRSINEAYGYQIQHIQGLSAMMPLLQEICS
How it was run: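 Antagonist mode: compound added alongside 50 nM CITCO to HepG2-hCAR-CYP2B6 reporter cells, 24hr at 37C. Viability by CellTiter-Fluor fluorescence, then CAR-driven luciferase by ONE-Glo luminescence.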

[10] = 10-beta competent E. coli microbial cell viability qHTS against the NCATS CANVASS Library (AID 1347376); also: series mostly up to about 46 µM
How it was run: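 Luminescence from BacTiter-Glo ATP detection served as the viability read-out; bacteria (0.2 OD) had been incubated overnight at 37C with pin-transferred compounds at 11 concentrations.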

[11] = qHTS for H2AX Agonists against the NCATS CANVASS Library (AID 1347378); also: potency is read from the fitted curve at half-maximal effect
How it was run: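 CHO-K1 cells were plated overnight at 37C, then exposed to compounds (concentration series, 0.76% DMSO final) for 3 hr at 37C. Lysates received Eu-cryptate anti-pH2AX (S139) and d2 anti-H2AX antibodies; after 24 hr at room temperature, TR-FRET 665/620 nm ratio was read.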

[12] = Inflammasome Signaling qHTS Counterscreen: IL-1-beta AlphaLISA counterscreen against the NCATS CANVASS Library (AID 1347381);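 also: cell-free check with purified IL-1β in medium and no THP-1 cells; series mostly up to about 57 µM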
How it was run: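 Here, no cellular stimulation occurs; compounds in an 11-point series meet 4 pg purified IL-1-beta directly. Bead-based AlphaLISA detection follows (1 h acceptor/antibody, then 30 min donor, dark, room temperature), with excitation at 680 nm.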

[13] = Cytotoxicity qHTS for assessment of Hepg2 cells membrane integrity screened against the NCATS CANVASS Library (AID 1347387)
How it was run: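 LDH release read by fluorescence (560 nm ex/590 nm em) after CytoTox-ONE addition and 10 min RT; signal tracks lysed cells. HepG2, 2000 cells/well, plated overnight; compound 5 hr, 37C, 5% CO2, final 0.59 nM - 46 uM, 11 points.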

[14] = qHTS assay for small molecule disruptors of mitochondrial membrane potential screened against the NCATS CANVASS Library (AID 1347389); also: nearly all actives have a fitted effect of over 60% in size; also: potency is read from the fitted curve at half-maximal effect
How it was run: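 Red/green fluorescence ratio read-out: J-aggregates ex 540/em 590 nm, monomers ex 490/em 535 nm. HepG2, 1 hr compound treatment, then 30 min Mito-MPS dye at 37C. 11-pt qHTS concentration series.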

[15] = qHTS for activators of dead-cell proteases activity screened against the NCATS CANVASS Library (AID 1347392);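 also: luminescence from protease leaking out of membrane-damaged cells cleaving impermeant substrate; rising signal means more cytotoxicity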; also: potency is read from the fitted curve at half-maximal effect
How it was run: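 Luminescent dead-cell protease readout (AAF-aminoluciferin, 15 min, room temperature) after 5 h compound treatment of HepG2 cells (2000/well, pre-attached 18 h). Eleven concentrations.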

[16] = Vero-766 cells viability qHTS against the NCATS CANVASS Library: Counterscreen for Zika virus inhibition assay (AID 1347394); also: nearly all actives have a fitted effect of over 60% in size; also: potency is read from the fitted curve at half-maximal effect
How it was run: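 Uninfected Vero 766 (African green monkey) cells, 1000/well, attached overnight, then exposed 72 h at 37C to compounds (11-point qHTS). Viability read by CellTiter-Glo luminescence; media-only wells served as 100% inhibition.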

[17] = Viability qHTS for inhibitors of the SERCaMP assay screened against the NCATS CANVASS Library (AID 1347400); also: nearly all actives have a fitted effect of over 70% in size; also: potency is read from the fitted curve at half-maximal effect
How it was run: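 CellTiter-Glo luminescence readout after 48 h compound exposure (11-pnt qHTS series) of SH-SY5Y-GLuc SERCaMP MJH297 cells seeded at 1000 cells/well; bortezomib positive control.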

[18] = Redox Reaction Profiling qHTS: Assay Interference Panel against the NCATS CANVASS Library (AID 1347401); also: potency is read from the fitted curve at half-maximal effect
How it was run: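 Redox-cycling liability assessed as DTT-driven conversion of resazurin (5 uM, with 200 uM DTT, HEPES pH 7.3) to fluorescent resorufin. Fluorescence at 525/598 nm measured initially and after 15 min dark incubation.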

[19] = target: 3',5'-cyclic-AMP phosphodiesterase 4B (Homo sapiens) (UniProt Q07343); assay: qHTS Assay for Inhibitors of PDE-IV (AID 607; active = well fitted activation curve with a large enough effect in the main read-out, with a control signal flat, not every such curve was filed as active)
Sequence of 3',5'-cyclic-AMP phosphodiesterase 4B (Homo sapiens) (Q07343 whole entry, looked up): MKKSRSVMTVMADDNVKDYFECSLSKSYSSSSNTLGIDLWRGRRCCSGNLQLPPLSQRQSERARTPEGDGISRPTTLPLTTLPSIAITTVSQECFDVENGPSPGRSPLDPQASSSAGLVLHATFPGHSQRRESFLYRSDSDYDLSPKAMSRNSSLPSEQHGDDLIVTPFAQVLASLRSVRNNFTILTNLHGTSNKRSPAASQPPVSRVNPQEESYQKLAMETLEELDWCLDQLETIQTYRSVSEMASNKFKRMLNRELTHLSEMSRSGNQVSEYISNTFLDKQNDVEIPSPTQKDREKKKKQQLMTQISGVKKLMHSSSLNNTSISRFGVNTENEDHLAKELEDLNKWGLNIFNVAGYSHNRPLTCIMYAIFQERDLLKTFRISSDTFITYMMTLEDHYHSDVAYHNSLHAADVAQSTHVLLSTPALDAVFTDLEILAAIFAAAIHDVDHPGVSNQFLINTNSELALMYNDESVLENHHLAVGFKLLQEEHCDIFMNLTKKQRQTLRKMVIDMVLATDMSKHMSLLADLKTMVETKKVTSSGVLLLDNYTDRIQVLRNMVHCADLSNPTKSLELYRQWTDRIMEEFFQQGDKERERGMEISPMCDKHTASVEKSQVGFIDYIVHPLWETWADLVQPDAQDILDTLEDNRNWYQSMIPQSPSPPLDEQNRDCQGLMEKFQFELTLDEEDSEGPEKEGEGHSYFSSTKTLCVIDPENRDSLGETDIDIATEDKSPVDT
How it was run: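 The readout is membrane depolarisation from a cAMP-sensing CNG channel, detected with a potential dye at ex 535/em 590. Cells were HEK293-derived (endogenous PDE-IV) at 1000 cells/well, titrated up to 22.9 uM final.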

[20] = HEK293 18hr Apoptosis Induction qHTS against the NCATS CANVASS Library (AID 1347357); also: potency is read from the fitted curve at half-maximal effect
How it was run: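 HEK293 cells (500 per well, DMEM with 10% FBS) were treated with natural products, incubated 18 hours at 37 degrees C, then caspase-3/7 activity was read by Caspase-Glo luminescence after 15 min at room temperature.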

Measured: Potency

CC[N@@+]1([O-])C[C@]2(C)CC[C@@H](O)[C@@]34C5C[C@H]6CC[C@@]5(C(C[C@H]23)C41)[C@H](O)[C@@]6(O)CO (some centres not stated)
active: [1] 49.3 µM
not listed: [19] | [20]
inactive: all other assays above

Cc1c(C(=O)c2ccc3ccccc3c2)c2cccc3c2n1[C@H](CN1CCOCC1)CO3
inactive: [19]

C[C@@H]1CC[C@@H](c2ccoc2)N2C[C@@]3(CC[C@@H]12)CS[C@@]1(CC[C@H]2[C@H](C)CC[C@@H](c4ccoc4)N2[C@@H]1O)C3
active: [1] 31.1 µM | [2] 6.66 µM | [3] 8.41 µM | [20] 8.33 µM | [7] 8.33 µM | [8] 9.35 µM | [9] 8.31 µM | [11] 10.9 µM | [14] 13.2 µM | [15] 11.7 µM | [16] 7.41 µM | [17] 13.5 µM
inactive: [10] | [12] | [18]

CC(=O)N[C@H]1CCN2CCC[C@H]12
active: [18] 63.2 µM
not listed: [1] | [19]
inactive: all other assays above

CCCC[C@@H]1CC[C@H]2CCCC(CCC)N12 (some centres not stated)
not listed: [1] | [2] | [19]
inactive: all other assays above

CC=C1CN(C=O)[C@H]2C[C@@H]1[C@@H](C(=O)OC)[C@@]13CCOC21Nc1ccccc13 (some centres not stated)
active: [1] 44 µM
not listed: [2] | [16] | [19]
inactive: all other assays above

CNCCc1c[nH]c2ccccc12
not listed: [19]
inactive: all other assays above

c1ccc2c3c([nH]c2c1)CNCC3
not listed: [3] | [19]
inactive: all other assays above

CC[C@@H]1CN2CC[C@@]3(O)C(=Nc4cccc(OC)c43)[C@@H]2C[C@@H]1/C(=C\OC)C(=O)OC
not listed: [19]
inactive: all other assays above
